Measurements from PubChem BioAssay (NCATS).
“And” between values parts separate entries of the source, which are not always exact repeats. Identical values can stand only once. Records with an inconclusive call do not appear. The source made the active and inactive calls. Unless noted, the call rests on the fitted dose curve.

Columns and labels:
[1] = target: Bile acid receptor (Homo sapiens) (UniProt Q96RI1); assay: qHTS assay for small molecule agonists of farnesoid X receptor signaling (AID 588527); details: HEK293T FXR-UAS-bla, beta-lactamase ratio, 16 h; activation: stronger effect = higher value;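 further: series mostly up to about 77 µM; 0% = vehicle basal and 100% = reference agonist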
Summary of the method: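 FXR-UAS-bla HEK293T, 10% dialyzed FBS; cpds up to 92 uM titration, 16 h 37 C; CCF4 dye 2 h RT; fluorescence. Normalized to chenodeoxycholic acid 100 uM (100%) and DMSO (0%); Hill fit gives EC50, efficacy.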

[2] = target: Glucocorticoid receptor (Homo sapiens) (UniProt P04150); assay: qHTS assay for small molecule agonists of glucocorticoid receptor signaling (AID 588532; active means well fitted curve in the direction sought with a large enough effect in the signal ratio, with a control signal flat; the % refers to the signal ratio;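 further: 100% = dexamethasone at 0.1 µM and 0% = DMSO only wells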); details: HeLa MMTV-bla, beta-lactamase ratio, agonist, 18 h; activation: stronger effect = higher value, percent of dexamethasone control, DMSO zero
Summary of the method: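 Stimulation of a glucocorticoid response element-driven beta-lactamase gene was measured in HeLa cells. Responses were scaled between DMSO basal and 0.1 uM dexamethasone, then fitted for half-maximal stimulation.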

[3] = target: Glucocorticoid receptor (Homo sapiens) (UniProt P04150); assay: qHTS assay for small molecule antagonists of glucocorticoid receptor signaling (AID 588533; active means well fitted inhibition curve with a large enough effect in the signal ratio, with a control signal flat, not every such curve was filed as active; the % refers to the signal ratio;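 further: cells stimulated with 2 nM dexamethasone as agonist; on the % scale 0 is the no-effect control and ±100 the full control effect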)
Summary of the method: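 Antagonist-mode qHTS: compound titrations added to GRE-bla HeLa cells, then dexamethasone 2 nM final; 18 h, 37 C. CCF4 FRET fluorescence normalized to dexamethasone and DMSO; IC50 from Hill fit.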

[4] = qHTS assay for small molecule antagonists of peroxisome proliferator-activated receptor delta signaling (AID 588535; active means well fitted inhibition curve with a large enough effect in the signal ratio, with a control signal flat, not every such curve was filed as active; the % refers to the signal ratio;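 on max response: cells co-treated with a PPAR-delta agonist as stimulator during compound exposure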); details: HEK293T PPARd-UAS-bla, beta-lactamase FRET ratio, 18 h; 460 nm channel
Summary of the method: (§1)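 Reporter: UAS-bla under PPAR-delta response element, HEK293T host. Medium: 2% charcoal/dextran FBS. Dosing: titration, 18 hrs, 37 C. Detection: CCF4, 2 hrs RT, 405 ex/460 and 530 em.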

[5] = target: Peroxisome proliferator-activated receptor delta (Homo sapiens) (UniProt Q03181); assay: as above
Summary of the method: as §1

[6] = qHTS assay for small molecule agonists of retinoid X receptor alpha signaling (AID 588544); details: HEK293T RXRa-UAS-bla, beta-lactamase reporter, 18 h; 530 nm emission;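 on activation: 0% = DMSO basal wells and 100% = reference agonist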
[7] = target: Retinoic acid receptor RXR-alpha (Homo sapiens) (UniProt P19793); assay: as above
[8] = target: Thyroid hormone receptor beta (Homo sapiens) (UniProt P10828); assay: qHTS assay for small molecule agonists of thyroid hormone receptor beta signaling (AID 588545)
Summary of the method: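 Cells (2500/well) were seeded, incubated 4 hrs at 37 C, dosed with a compound series, incubated 18 hrs, loaded with CCF4 dye for 2 hrs at RT, then read for fluorescence. Data were scaled between DMSO (0%) and 10 nM T3 (100%).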

[9] = qHTS assay for small molecule agonists of the antioxidant response element (ARE) signaling pathway (AID 651741; active means well fitted activation curve with a large enough effect in the signal ratio; the % refers to the signal ratio; further: potency means the concentration at half of the fitted maximal effect; on activation: % of control where 0% means no effect)
Summary of the method: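 Compounds in DMSO are pinned onto HepG2 ARE-bla cells (2,000/well) that were preincubated 5 h; plates stay 16 h at 37 C, then beta-lactamase activity is detected with LiveBLAzer B/G substrate by fluorescence.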

[10] = qHTS assay for small molecule activators of the p53 signaling pathway (AID 651743; active means well fitted activation curve with a large enough effect in the signal ratio, not every such curve was filed as active; the % refers to the signal ratio; further: potency means the concentration at half of the fitted maximal effect; on activation: series mostly up to about 92 µM; % of control where 0% means no effect); details: HCT-116 p53RE-bla, beta-lactamase FRET ratio, 16 h; activation: stronger effect = higher value
Summary of the method: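 Cell-based beta-lactamase reporter (p53 response elements, HCT-116 background). After a 5-hour preincubation, cells received compound for 16 hours at 37 C; substrate development ran 2 hours at room temperature.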

[11] = qHTS assay for small molecule activators of the nuclear factor-kappa B (NF-kB) signaling pathway (AID 651749; active means well fitted activation curve with a large enough effect in the signal ratio; the % refers to the signal ratio; further: series mostly up to about 77 µM; % of control where 0% means no effect); details: NF-kB-bla ME-180 cells, beta-lactamase FRET ratio, 16 h; activation: stronger effect = higher value
Summary of the method: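 Screening used 2,000 ME-180 reporter cells per well exposed to pinned compound (23 nL) or DMSO; after 16 hr at 37C, beta-lactamase expression under NF-kB control was assessed through FRET.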

[12] = qHTS assay for environmental chemicals that activate the Aryl hydrocarbon Receptor (AhR) signaling pathway (AID 651777; active means well fitted curve in the direction sought with a large enough effect; an effect the other way counts as inactive or inconclusive; further: nearly all actives have a fitted effect of over 15% in size; further: potency means the concentration at half of the fitted maximal effect; on activation: % of control where 0% means no effect); details: 1A2-DRE human hepatoma cells, luciferase, 24 h; activation: stronger effect = higher value
Summary of the method: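 Stable CYP1A2 promoter/DRE-luciferase human hepatoma line treated 24 hr; One-Glo luminescence, 30 min RT.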

[13] = target: Peroxisome proliferator-activated receptor alpha (Homo sapiens) (UniProt Q07869); assay: qHTS assay for small molecule agonists of the peroxisome proliferator-activated receptor alpha (PPARalpha) signaling pathway (AID 651778; active means well fitted curve in the direction sought with a large enough effect; an effect the other way counts as inactive or inconclusive; further: % of control where 0% means no effect); details: PathHunter PPARalpha complementation, chemiluminescence, 6 h; max response: stronger effect = higher value
Summary of the method: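 Cells plated at 2,000/well and held overnight at 37 C, 5% CO2, then compound added by pin tool for 6 hr; after PathHunter detection reagent and 60 min at room temperature, chemiluminescence from enzyme complementation was read.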

[14] = qHTS assay for small molecule agonists of the antioxidant response element (ARE) signaling pathway measured by Nrf2-dependant transcriptional activity (AID 720636; active means well fitted curve in the direction sought with a large enough effect in the repeat runs; an effect the other way counts as inactive or inconclusive; further: potency means the concentration at half of the fitted maximal effect;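 on activation: HepG2 cells with an ARE-driven luciferase reporter; % of control where 0% means no effect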)
Summary of the method: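 Reporter gene assay, HepG2 ARE-luc: 16 hr compound, 37 C, 5% CO2; read-out luciferase luminescence.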

[15] = qHTS assay for small molecule agonists of the antioxidant response element (ARE) signaling pathway measured by Nrf2-dependant transcriptional activity - cell viability counter screen (AID 720653; active means well fitted curve in the direction sought with a large enough effect in the repeat runs; an effect the other way counts as inactive or inconclusive; further: on the % scale 0 is the no-effect control and ±100 the full control effect); details: ARE-bla HepG2 viability, CellTiter-Glo ATP luminescence, 16 h; max response: stronger effect = lower value
Summary of the method: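 ARE-bla HepG2 cells (2,000/well) rested 5 hrs at 37C/5% CO2, then exposed to compounds in DMSO for 16 hrs. Viability was read in the same wells as intracellular ATP by luminescence, 30 min at room temperature after reagent addition.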

[16] = qHTS assay for cell viability of HEK293 cells (AID 743288; active means well fitted curve in the direction sought with a large enough effect; an effect the other way counts as inactive or inconclusive; further: on the % scale 0 is the no-effect control and ±100 the full control effect; nearly all actives have a fitted effect of over 50% in size); details: ATP luminescence (CellTiter-Glo), 18 h; max response: stronger effect = lower value
Summary of the method: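 Parental HEK293 cells, 2,000 per well, preincubated at least 5 h at 37 C, then exposed to compounds in DMSO for 18 h at 37 C. Viability by CellTiter-Glo ATP luminescence after 30 min at room temperature.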

[17] = qHTS assay for cell viability of the p53RE-bla HCT-116 cell line (AID 743292; active means well fitted curve in the direction sought with a large enough effect; an effect the other way counts as inactive or inconclusive; further: on the % scale 0 is the no-effect control and ±100 the full control effect; nearly all actives have a fitted effect of over 55% in size)
Summary of the method: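 Readout: CellTiter-Glo luminescence after 30 min RT. Treatment: compounds in DMSO, 16 h, 37 C. Cells: CellSensor p53RE-bla HCT-116, 4,000/well, preincubated 5 h.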

[18] = target: Nuclear receptor subfamily 1 group I member 2 (Rattus norvegicus) (UniProt Q9R1A7); assay: qHTS assay for small molecule activators of the rat pregnane X receptor (rPXR) signaling pathway (AID 651751; call rule not given here; further: 0% is about no effect); details: rPXR reporter cells, luciferase (One-Glo), 24 h
[19] = target: Vitamin D3 receptor (Homo sapiens) (UniProt P11473); assay: qHTS assay for small molecule agonists of vitamin D receptor signaling (AID 588543);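 further: 0% = DMSO basal and 100% = reference agonist control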
Summary of the method: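 VDR-UAS-bla HEK293T cells, 2000/well, 2% charcoal-stripped FBS; compound titration 16 h at 37 C; CCF4 beta-lactamase ratio read. Normalized to 50 nM 1-alpha,25-dihydroxyvitamin D3 (100%) and DMSO; Hill fit gives EC50, efficacy.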

[20] = target: Peroxisome proliferator-activated receptor delta (Homo sapiens) (UniProt Q03181); assay: qHTS assay for small molecule agonists of peroxisome proliferator-activated receptor delta signaling (AID 588534);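 further: 0% = DMSO basal wells and 100% = positive control agonist at 10 µM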
Summary of the method: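 Cells carrying a PPAR-delta beta-lactamase reporter were treated with compounds for 18 h at 37 °C in agonist mode. CCF4 fluorescence was read after 2 h; EC50 and efficacy from Hill fits.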

[21] = target: Thyroid hormone receptor beta (Homo sapiens) (UniProt P10828); assay: qHTS assay for small molecule antagonists of thyroid hormone receptor beta signaling (AID 588547; active means well fitted inhibition curve with a large enough effect in the signal ratio, with a control signal flat, not every such curve was filed as active; the % refers to the signal ratio;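 further: cells stimulated with 0.4 nM T3 agonist during compound exposure; series mostly up to about 77 µM; on the % scale 0 is the no-effect control and ±100 the full control effect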); details: TR-UAS-bla HEK293, beta-lactamase ratio, antagonist mode, 18 h
Summary of the method: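 TR-UAS-bla GripTite HEK293 cells in 2% charcoal/dextran FBS medium were preincubated 4 h at 37 C, given compound (0.59 nM to 92 uM) plus 0.4 nM T3 (final) for 18 h, then CCF4 for 2 h at RT; Hill fit gave IC50.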

[22] = qHTS assay for small molecule activators of the human pregnane X receptor (PXR) signaling pathway (AID 720659; call rule not given here; further: 0% is about no effect)
[23] = qHTS assay for small molecule antagonists of retinoid X receptor alpha signaling (AID 588546; active means well fitted inhibition curve with a large enough effect in the signal ratio, with a control signal flat, not every such curve was filed as active; the % refers to the signal ratio; further: potency means the concentration at half of the fitted maximal effect); details: HEK293T RXRa-UAS-bla, beta-lactamase ratio, antagonist mode; measured here: W530 green channel, cytotoxicity proxy
Summary of the method: (§2)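 Beta-lactamase reporter inhibition, read as CCF4 fluorescence ratio (ex 405, em 460/530 nm) after 2 h at RT. HEK293T UAS-bla cells, 2500/well, were stimulated with 9-cis-RA at 500 or 100 nM final alongside test compound for 18 h at 37 C.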

[24] = target: Retinoic acid receptor RXR-alpha (Homo sapiens) (UniProt P19793); assay: as above; details: HEK293T RXRa-UAS-bla, beta-lactamase ratio, antagonist mode
Summary of the method: as §2

[25] = target: Peroxisome proliferator-activated receptor gamma (Homo sapiens) (UniProt P37231); assay: qHTS assay for small molecule agonists of peroxisome proliferator-activated receptor gamma signaling (AID 588536; active means well fitted curve in the direction sought with a large enough effect in the signal ratio, with a control signal flat, not every such curve was filed as active; the % refers to the signal ratio;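 further: 0% = DMSO basal wells and 100% = rosiglitazone at 2 µM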)
Summary of the method: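 PPAR-gamma-UAS-bla HEK293 cells in medium with 1% charcoal/dextran-treated FBS were exposed to compounds for 16 h at 37 C. Beta-lactamase activity was read with CCF4 substrate (405 nm excitation, 460/530 nm emission).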

[26] = target: Vitamin D3 receptor (Homo sapiens) (UniProt P11473); assay: qHTS assay for small molecule antagonists of vitamin D receptor signaling (AID 588541);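 further: receptor activated by calcitriol during compound treatment; series mostly up to about 77 µM; on the % scale 0 is the no-effect control and ±100 the full control effect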
Summary of the method: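 VDR-UAS-bla HEK293T cells (2000/well, 2% charcoal-stripped FBS) were treated with titrated compounds plus 1-alpha,25-dihydroxyvitamin D3 (50 nM or 3 nM final) for 16 h at 37 C. CCF4 beta-lactamase fluorescence was read; Hill fits gave IC50.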

Peroxisome proliferator-activated receptor alpha (Homo sapiens), sequence (Q07869 whole entry, looked up): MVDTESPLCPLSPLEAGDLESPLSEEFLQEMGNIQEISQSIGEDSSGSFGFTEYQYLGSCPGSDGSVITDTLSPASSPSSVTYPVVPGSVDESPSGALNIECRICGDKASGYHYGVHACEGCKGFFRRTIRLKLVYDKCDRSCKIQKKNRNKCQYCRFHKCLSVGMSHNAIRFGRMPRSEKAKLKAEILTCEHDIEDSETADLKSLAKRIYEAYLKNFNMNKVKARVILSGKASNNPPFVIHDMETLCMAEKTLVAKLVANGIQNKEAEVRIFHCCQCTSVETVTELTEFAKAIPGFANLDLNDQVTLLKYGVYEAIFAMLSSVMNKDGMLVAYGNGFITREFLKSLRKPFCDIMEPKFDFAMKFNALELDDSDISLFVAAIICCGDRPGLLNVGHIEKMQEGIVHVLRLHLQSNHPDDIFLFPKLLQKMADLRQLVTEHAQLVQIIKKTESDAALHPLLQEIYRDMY
Peroxisome proliferator-activated receptor delta (Homo sapiens), sequence (Q03181 whole entry, looked up): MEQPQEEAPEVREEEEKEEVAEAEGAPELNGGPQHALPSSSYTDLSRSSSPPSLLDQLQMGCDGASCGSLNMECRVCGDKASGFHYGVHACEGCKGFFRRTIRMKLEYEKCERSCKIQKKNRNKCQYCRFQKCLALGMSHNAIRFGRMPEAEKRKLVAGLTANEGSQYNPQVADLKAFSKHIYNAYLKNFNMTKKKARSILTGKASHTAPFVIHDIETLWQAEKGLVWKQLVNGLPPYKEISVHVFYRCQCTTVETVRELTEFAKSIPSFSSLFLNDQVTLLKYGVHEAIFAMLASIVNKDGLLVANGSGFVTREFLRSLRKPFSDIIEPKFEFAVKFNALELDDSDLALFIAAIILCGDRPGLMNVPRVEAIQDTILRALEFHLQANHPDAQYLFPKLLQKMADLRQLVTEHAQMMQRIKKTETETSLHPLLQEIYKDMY
Vitamin D3 receptor (Homo sapiens), sequence (P11473 whole entry, looked up): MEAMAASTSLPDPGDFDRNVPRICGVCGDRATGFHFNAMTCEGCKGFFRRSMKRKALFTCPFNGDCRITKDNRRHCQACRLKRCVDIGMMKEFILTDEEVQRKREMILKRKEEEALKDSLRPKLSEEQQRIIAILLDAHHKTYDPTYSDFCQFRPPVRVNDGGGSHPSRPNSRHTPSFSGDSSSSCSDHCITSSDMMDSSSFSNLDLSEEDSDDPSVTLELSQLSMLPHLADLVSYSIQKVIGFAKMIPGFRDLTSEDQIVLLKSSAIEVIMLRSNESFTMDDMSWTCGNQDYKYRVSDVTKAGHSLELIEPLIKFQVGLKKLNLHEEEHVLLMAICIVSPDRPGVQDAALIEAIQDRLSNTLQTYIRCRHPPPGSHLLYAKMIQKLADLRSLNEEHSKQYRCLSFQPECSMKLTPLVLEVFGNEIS
Thyroid hormone receptor beta (Homo sapiens), sequence (P10828 whole entry, looked up): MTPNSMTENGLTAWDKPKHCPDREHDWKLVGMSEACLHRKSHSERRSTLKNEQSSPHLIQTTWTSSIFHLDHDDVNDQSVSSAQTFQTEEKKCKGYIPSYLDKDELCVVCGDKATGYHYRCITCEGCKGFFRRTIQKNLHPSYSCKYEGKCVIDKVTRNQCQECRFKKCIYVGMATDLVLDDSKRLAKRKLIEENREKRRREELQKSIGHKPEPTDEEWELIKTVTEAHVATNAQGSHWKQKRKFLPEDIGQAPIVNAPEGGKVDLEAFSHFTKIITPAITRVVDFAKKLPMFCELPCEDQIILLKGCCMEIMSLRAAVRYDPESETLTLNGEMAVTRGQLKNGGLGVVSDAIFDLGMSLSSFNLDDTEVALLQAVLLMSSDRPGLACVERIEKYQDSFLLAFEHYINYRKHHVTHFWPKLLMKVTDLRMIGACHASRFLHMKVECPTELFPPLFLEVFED
Retinoic acid receptor RXR-alpha (Homo sapiens), sequence (P19793 whole entry, looked up): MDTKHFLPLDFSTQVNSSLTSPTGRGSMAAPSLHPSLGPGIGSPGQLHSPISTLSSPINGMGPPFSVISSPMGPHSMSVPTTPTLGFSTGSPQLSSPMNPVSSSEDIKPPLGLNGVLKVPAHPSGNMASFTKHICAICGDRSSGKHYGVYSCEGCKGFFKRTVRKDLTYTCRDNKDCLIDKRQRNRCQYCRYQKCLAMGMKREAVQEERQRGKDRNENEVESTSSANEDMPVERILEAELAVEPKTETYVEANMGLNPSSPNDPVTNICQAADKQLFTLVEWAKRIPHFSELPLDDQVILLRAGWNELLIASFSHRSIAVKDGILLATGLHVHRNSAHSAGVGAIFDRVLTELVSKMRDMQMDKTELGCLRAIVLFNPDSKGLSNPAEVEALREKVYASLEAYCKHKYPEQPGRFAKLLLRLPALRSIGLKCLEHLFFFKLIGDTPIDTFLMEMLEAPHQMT
Bile acid receptor (Homo sapiens), sequence (Q96RI1 whole entry, looked up): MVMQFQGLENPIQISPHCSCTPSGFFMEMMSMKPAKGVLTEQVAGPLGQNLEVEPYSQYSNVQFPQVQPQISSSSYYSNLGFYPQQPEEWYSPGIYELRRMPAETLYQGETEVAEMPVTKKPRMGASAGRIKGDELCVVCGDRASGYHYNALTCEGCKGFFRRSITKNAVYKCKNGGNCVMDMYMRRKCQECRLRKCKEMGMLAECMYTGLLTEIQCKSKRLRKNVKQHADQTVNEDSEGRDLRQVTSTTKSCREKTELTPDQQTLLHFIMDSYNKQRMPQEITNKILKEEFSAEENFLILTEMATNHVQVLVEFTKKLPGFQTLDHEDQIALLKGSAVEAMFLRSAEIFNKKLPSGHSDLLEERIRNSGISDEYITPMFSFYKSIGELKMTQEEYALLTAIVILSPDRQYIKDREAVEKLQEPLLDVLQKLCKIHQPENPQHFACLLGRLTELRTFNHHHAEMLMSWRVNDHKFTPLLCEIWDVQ
Glucocorticoid receptor (Homo sapiens), sequence (P04150 whole entry, looked up): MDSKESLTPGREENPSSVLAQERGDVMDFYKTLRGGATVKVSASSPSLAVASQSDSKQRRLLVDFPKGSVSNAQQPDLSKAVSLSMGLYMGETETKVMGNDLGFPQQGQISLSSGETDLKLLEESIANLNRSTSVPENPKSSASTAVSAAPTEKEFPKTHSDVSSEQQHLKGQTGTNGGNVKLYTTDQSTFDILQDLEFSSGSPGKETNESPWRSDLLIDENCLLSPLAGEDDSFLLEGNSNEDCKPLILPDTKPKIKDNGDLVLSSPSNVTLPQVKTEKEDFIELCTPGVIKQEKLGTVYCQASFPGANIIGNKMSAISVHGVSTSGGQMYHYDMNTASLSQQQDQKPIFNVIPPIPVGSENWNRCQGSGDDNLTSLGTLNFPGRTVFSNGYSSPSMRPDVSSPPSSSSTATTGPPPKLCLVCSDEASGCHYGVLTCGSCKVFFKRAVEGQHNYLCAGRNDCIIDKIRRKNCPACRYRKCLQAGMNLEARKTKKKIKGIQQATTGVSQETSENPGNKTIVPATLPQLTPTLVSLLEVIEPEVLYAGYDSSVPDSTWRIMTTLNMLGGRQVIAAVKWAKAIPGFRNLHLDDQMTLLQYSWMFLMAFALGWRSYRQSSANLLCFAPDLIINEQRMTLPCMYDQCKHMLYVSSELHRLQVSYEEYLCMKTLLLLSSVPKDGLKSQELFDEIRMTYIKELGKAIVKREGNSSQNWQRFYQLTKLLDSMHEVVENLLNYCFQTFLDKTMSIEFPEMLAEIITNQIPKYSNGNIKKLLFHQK
Nuclear receptor subfamily 1 group I member 2 (Rattus norvegicus), sequence (Q9R1A7 whole entry, looked up): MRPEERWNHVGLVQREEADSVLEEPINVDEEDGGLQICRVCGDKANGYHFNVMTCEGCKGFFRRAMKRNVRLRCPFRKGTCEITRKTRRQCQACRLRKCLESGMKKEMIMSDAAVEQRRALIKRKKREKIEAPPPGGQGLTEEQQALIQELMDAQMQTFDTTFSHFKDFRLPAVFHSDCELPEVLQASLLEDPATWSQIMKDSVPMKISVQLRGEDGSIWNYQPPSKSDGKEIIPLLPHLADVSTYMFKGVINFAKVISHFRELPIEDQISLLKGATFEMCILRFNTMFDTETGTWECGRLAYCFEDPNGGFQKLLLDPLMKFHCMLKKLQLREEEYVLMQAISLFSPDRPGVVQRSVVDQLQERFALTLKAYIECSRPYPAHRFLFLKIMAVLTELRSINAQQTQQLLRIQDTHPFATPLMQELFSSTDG
Peroxisome proliferator-activated receptor gamma (Homo sapiens), sequence (P37231 whole entry, looked up): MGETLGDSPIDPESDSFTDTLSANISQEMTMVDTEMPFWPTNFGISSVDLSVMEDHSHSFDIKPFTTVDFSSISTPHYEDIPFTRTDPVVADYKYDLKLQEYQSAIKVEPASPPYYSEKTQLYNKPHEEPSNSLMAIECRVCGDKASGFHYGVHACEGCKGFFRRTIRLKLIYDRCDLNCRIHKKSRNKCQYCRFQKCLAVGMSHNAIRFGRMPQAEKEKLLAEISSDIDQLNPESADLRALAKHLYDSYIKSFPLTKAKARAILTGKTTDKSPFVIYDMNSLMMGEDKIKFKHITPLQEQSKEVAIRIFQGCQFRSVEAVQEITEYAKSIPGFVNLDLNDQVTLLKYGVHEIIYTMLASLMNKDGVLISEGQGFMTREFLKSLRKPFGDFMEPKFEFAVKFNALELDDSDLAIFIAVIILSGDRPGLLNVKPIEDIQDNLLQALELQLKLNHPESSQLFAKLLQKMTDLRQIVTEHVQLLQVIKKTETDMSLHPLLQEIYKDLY

O=C(O)[C@@H]1[C@H](C(=O)O)[C@@]2(Cl)C(Cl)=C(Cl)[C@]1(Cl)C2(Cl)Cl
activation [1]: 7.2% (inactive)
activation [2]: -1.44% (inactive)
Potency [3]: inactive
max response [4]: 2.51%
Potency [5]: inactive
max response [6]: -1.73%
Potency [7]: inactive
Potency [8]: inactive
Potency [9]: inactive
activation [10]: -1.67% (inactive)
activation [11]: -0.556% (inactive)
activation [12]: 1.48% (inactive)
max response [13]: 0.99% (inactive)
Potency [14]: inactive
max response [15]: -22.8% (inactive)
max response [16]: -18.3% (inactive)
Potency [17]: inactive
max response [18]: 4.23% (inactive)

CN(C)c1ccc(C(=O)c2ccc(N(C)C)cc2)cc1
activation [1]: -3.55% (inactive)
activation [2]: -2.75% (inactive)
outcome [19]: inactive
Potency [8]: inactive
Potency [10]: 3.98 µM (active)
activation [11]: 1.06% (inactive)
Potency [12]: 5.01 µM (active)
max response [13]: -1.25% (inactive)
max response [15]: -12.9% (inactive)
max response [16]: -23.3% (inactive)
Potency [17]: inactive

CN=C(N)NCC1CCOC1 (stereo not drawn)
activation [1]: -3.33% (inactive) and 1.46% (inactive)

CC1=CC(=O)NS(=O)(=O)O1
activation [1]: 1.83% (inactive) and 0.839% (inactive)
outcome [20]: inactive

CC(C)(C)c1ccc(C(=O)O)cc1
activation [1]: -9.49% (inactive)

CC[C@H]1CCCC(O[C@H]2CC[C@H](N(C)C)[C@@H](C)O2)[C@@H](C)C(=O)C2=C[C@@H]3[C@@H](C=C[C@@H]4C[C@@H](O[C@@H]5O[C@@H](C)[C@H](OC)[C@@H](OC)[C@H]5OC)C[C@@H]34)[C@@H]2CC(=O)O1 (stereo partly drawn)
activation [1]: 3.6% (inactive)
activation [2]: -4.34% (inactive)
Potency [8]: inactive
activity change % (negative = inhibition) [21]: -5.92% (inactive)
Potency [9]: 48.6 µM (active)
activation [10]: -4.77% (inactive)
activation [11]: -0.423% (inactive)
max response [13]: -2.17% (inactive)
Potency [14]: inactive
max response [15]: 3.99% (inactive)
max response [16]: -1.89% (inactive)
Potency [17]: inactive
max response [18]: -7.6% (inactive)
outcome [22]: inactive

Fc1ccc(Oc2ccnc3cc(Cl)cc(Cl)c23)cc1
activation [1]: -3.06% (inactive)
activation [2]: -6.4% (inactive)
Potency [8]: inactive
max response [23]: 20.3%
Potency [24]: 39.8 µM (active)
Potency [9]: 21.7 µM (active)
activation [12]: 15% (inactive)
max response [13]: 3.62% (inactive)
Potency [14]: 34.4 µM (active)
max response [15]: -31.6% (inactive)
Potency [17]: inactive

O=P(Oc1ccccc1)(Oc1ccccc1)Oc1ccccc1
activation [1]: 1.95% (inactive)
activation [2]: 6.86% (inactive)
Potency [3]: inactive
outcome [20]: inactive
max response [4]: 29%
Potency [25]: inactive
Potency [26]: inactive
outcome [19]: inactive
Potency [8]: inactive
max response [23]: 0.157%
max response [24]: -15.3% (inactive)
activity change % (negative = inhibition) [21]: -5.53% (inactive)
activation [10]: -5.18% (inactive)
activation [11]: -2% (inactive)
activation [12]: 2.98% (inactive)
max response [13]: -0.776% (inactive)
Potency [14]: inactive
max response [15]: -2.38% (inactive)
max response [16]: -15.7% (inactive)
Potency [17]: inactive
